# Active and inactive are the calls of the source.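 Rule for the calls, unless noted: active = fluorescence slope after compound addition differing from the mean of all screened samples at 99.7% confidence, in either direction; inactive = the rest.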
# Columns and labels:
# [1] = inhibitors of TNFa-induced NFkB p65 translocation, primary screen, imaging, HUVEC, MLSMR starter and 10KST1 sets (AID 438;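 active = inhibition above 20% together with a positive visual image hit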;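 note: compound added about 3h40 before a 20 min TNFalpha stimulation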;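 for inhibition: signal is the nuclear over cytoplasmic p65 intensity ratio per well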); settings: HUVEC TNFa-induced p65 nuclear translocation; cell count: measured here: nuclei count (cytotoxicity indicator), at 2.08 µM unless noted; inhibition: at 2 µM, stronger effect = higher value unless noted
# [2] = inhibitors of mutant huntingtin aggregation, primary screen, imaging, exon1htt(103Q)mCFP cells, high-content imaging (AID 483;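 active = visual image review flags a hit and inhibition of aggregation exceeds 20%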;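 note: compound exposure lasted 3 days before fixation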;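 for nuclei count: percent of the per-plate median nuclei count of sample wells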); settings: exon1htt(103Q)mCFP cell line, aggregate imaging, at 2 µM; inhibition of aggregation: stronger effect = higher value; nuclei count: measured here: cell count, toxicity
# [3] = inhibitors of E-selectin induction by TNFa, primary screen, imaging, HUVEC, immunofluorescence, MLSMR starter and 10KST1 sets (AID 487;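 active = visually confirmed hit in the image check and inhibition above 20%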;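 for inhibition: signal is fraction of cell area covered by stained E-selectin grains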;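 for nuclei count: 100% = median nuclei count of all wells on the same plate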); settings: HUVEC TNFalpha-induced E-selectin immunofluorescence imaging, at 2 µM; inhibition: stronger effect = higher value; nuclei count: measured here: cell number, toxicity
# [4] = target: Voltage-gated potassium channel subunit beta-2 (Rattus norvegicus) (UniProt P62483); assay: KvBeta enzyme negative modulators, primary screen, biochemical, NADPH fluorescence (AID 622;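 active = fluorescence slope higher than the sample average by over 3 SD, cut at about -0.22 in these data, passing the limit was not always enough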;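 note: slope of raw intensity against log time taken from 70 to 1610 s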); settings: recombinant KvBeta, 4-cyanobenzaldehyde reduction, at 10 µM, stronger effect = higher value
# Voltage-gated potassium channel subunit beta-2 (Rattus norvegicus), sequence (P62483 whole entry, looked up): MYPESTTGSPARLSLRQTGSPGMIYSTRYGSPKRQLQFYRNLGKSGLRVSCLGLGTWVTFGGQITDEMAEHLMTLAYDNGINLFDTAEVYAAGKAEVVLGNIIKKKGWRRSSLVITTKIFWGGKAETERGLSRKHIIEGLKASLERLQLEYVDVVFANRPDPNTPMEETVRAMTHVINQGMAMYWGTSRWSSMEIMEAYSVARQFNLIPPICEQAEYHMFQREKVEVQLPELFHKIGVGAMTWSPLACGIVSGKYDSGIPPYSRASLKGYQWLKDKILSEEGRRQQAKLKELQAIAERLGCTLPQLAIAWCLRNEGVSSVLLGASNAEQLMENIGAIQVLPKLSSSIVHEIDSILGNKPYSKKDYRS
# [5] = target: Voltage-gated potassium channel subunit beta-2 (Rattus norvegicus) (UniProt P62483); assay: KvBeta positive modulators, primary screen, biochemical, NADPH fluorescence (AID 623;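 active = NADPH fluorescence slope more negative than the mean of all samples by about 3 SD, 99.7% confidence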;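 note: fluorescence intensity change per second fitted from 20 to 320 s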); settings: Recombinant KvBeta, NADPH fluorescence decrease slope, 10 min; at 10 µM; stronger effect = lower value
# [6] = target: Alpha-2C adrenergic receptor (Homo sapiens) (UniProt P18825); assay: modulators of alpha2C/GIRK thallium flux, primary screen, cell-based, HEK293 alpha2C/GIRK1/2 (AID 624); settings: thallium flux BTC fluorescence, at 10 µM, actives lie on both sides;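 note: slope of fluorescence ratio to pre-addition baseline per second over 15 to 24 s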
# Alpha-2C adrenergic receptor (Homo sapiens), sequence (P18825 whole entry, looked up): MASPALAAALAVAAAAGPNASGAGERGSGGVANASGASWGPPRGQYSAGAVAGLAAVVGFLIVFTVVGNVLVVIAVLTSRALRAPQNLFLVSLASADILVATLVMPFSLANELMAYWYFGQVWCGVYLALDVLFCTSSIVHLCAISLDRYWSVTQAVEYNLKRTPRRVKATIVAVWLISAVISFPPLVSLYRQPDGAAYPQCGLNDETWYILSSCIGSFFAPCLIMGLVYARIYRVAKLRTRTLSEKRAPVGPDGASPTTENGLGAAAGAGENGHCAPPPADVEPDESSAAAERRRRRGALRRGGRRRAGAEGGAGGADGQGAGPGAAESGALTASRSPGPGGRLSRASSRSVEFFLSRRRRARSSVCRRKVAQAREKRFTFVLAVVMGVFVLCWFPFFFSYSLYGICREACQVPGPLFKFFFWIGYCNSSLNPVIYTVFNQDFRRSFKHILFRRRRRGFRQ
# [7] = inhibitors of Sendai virus-induced IRF3 signaling, primary screen, TLR/RLR signaling modifier project, cell-based, Sendai virus stimulus, luciferase, 10K MLSCN set (AID 602276;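 active = inhibition at or above 50% at 10 µM; inactive = inhibition below 50%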;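 note: firefly luciferase from ISG56 promoter only with Renilla not read in this screen; 0% = Sendai virus plus DMSO and 100% = medium plus DMSO without virus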); settings: HEK293 RL24 IRF3 luciferase reporter, at 10 µM, stronger effect = higher value
# [8] = inhibitors of poly I:C-induced TLR3 signaling, primary screen, cell-based, poly I:C stimulus, luciferase, 10K MLSCN set (AID 602277;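 active = inhibition of the reporter signal at or above 50%; inactive = inhibition below 50%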); settings: HEK293-TLR3 RL24 IRF3 luciferase reporter, at 10 µM, stronger effect = higher value
Structure (SMILES),cell count [1],inhibition [1],inhibition of aggregation [2],nuclei count [2] [%],inhibition [3],nuclei count [3] [%],fluorescence slope [4],NADPH fluorescence slope [5],slope [6],inhibition [7],inhibition [8]
CC#CP(=O)(OCC)C(O)(c1ccccc1)C(F)(F)F (stereo unspecified),621,12.5% (inactive),4.9% (inactive),90.8,-29.4% (inactive),110,-0.621 (inactive),5.6e-07 (inactive),0.0037 (inactive),15% (inactive),23.4% (inactive)
Cc1ccc(C)c(NC(=O)CSc2nnc([C@@H](N)Cc3c[nH]c4ccccc34)o2)c1,282,9.5% (inactive),-6.6% (inactive),103,-8.3% (inactive),92.8,-0.428 (inactive),-1.2e-05 (inactive),0.00513 (inactive),9.6% (inactive),24.2% (inactive)
Cc1ccc(C(=O)C2CN3CCC2CC3)cc1 (stereo unspecified),882,-7.3% (inactive),-13.1% (inactive),103,-84.2% (inactive),111,-0.441 (inactive),-2.3e-05 (inactive),0.00351 (inactive),11.9% (inactive),43.4% (inactive)
CC1=C(C(=O)N2CCC3(CC2)OCCO3)C2(CCC(C)CC2)OC1=O (stereo unspecified),651,-25.5% (inactive),3.3% (inactive),104,-0.9% (inactive),103,-0.377 (inactive),-4.4e-05 (inactive),0.00593 (inactive),7.64% (inactive),31.1% (inactive)
C=CCn1c(O)c(C(C)=Nc2ccc(N(CC)CC)cc2)c(=O)[nH]c1=O,327,2.5% (inactive),-15.3% (inactive),102,-33.7% (inactive),109,-0.492 (inactive),2.3e-05 (inactive),0.00389 (inactive),21.7% (inactive),25.5% (inactive)
COc1ccc(OC)c(N2C(=O)NC(=O)C(CCc3ccncc3)(CCc3ccncc3)C2=O)c1,397,1% (inactive),-24.7% (inactive),107,-73% (inactive),115,-0.329 (inactive),-2.9e-06 (inactive),0.00479 (inactive),10.1% (inactive),12% (inactive)
O=c1[nH]c(=O)n(Cc2ccc(F)cc2)c(O)c1C=NCCCN1CCOCC1,728,-22.4% (inactive),4.6% (inactive),105,35.3% (inactive),101,-0.441 (inactive),1.3e-06 (inactive),0.00502 (inactive),-0.0843% (inactive),3.86% (inactive)
COc1ccc(S(=O)(=O)NC(CC(=O)N2CCC3(CC2)OCCO3)c2ccco2)cc1 (stereo unspecified),633,6.7% (inactive),16.2% (inactive),86.8,-121% (inactive),144,-0.451 (inactive),-0.000345 (inactive),0.00534 (inactive),17.9% (inactive),22.1% (inactive)
Cc1ccc(C)c(NC2=NCCCS2)c1,304,9.3% (inactive),15.3% (inactive),92.5,-82.5% (inactive),91,-0.566 (inactive),9.6e-06 (inactive),0.00513 (inactive),17.2% (inactive),22% (inactive)
CCOc1cc2[nH]c(=S)n(CCCC(=O)N3CCC4(CC3)OCCO4)c(=O)c2cc1OCC,429,9.4% (inactive),-0.4% (inactive),95.6,-41.4% (inactive),107,-0.464 (inactive),7.5e-06 (inactive),0.00495 (inactive),-5.57% (inactive),17.4% (inactive)
c1cncc(CNC2=NCCCCC2)c1,315,2.9% (inactive),2.4% (inactive),114,-154% (inactive),127,-0.469 (inactive),-0.000124 (inactive),0.0069 (inactive),5.89% (inactive),24.1% (inactive)
